Measured potencies and affinities stand elsewhere. Records with an inconclusive call do not appear. How the calls were made is not given here.
Target: CAAX prenyl protease 1 (Saccharomyces cerevisiae (strain ATCC 204508 / S288c)) (UniProt P47154)
Test: yeast CAAX protease Ste24 inhibition – biochemical, S. cerevisiae, plate reader, cherry-pick, dose response (AID 488815);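 further: 0% = neutral control wells and -100% = no enzyme wells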
Conditions: series mostly up to 10 µM; activity change, negative = inhibition: at the top concentration

Sequence of CAAX prenyl protease 1 (Saccharomyces cerevisiae (strain ATCC 204508 / S288c)) (P47154 whole entry, looked up): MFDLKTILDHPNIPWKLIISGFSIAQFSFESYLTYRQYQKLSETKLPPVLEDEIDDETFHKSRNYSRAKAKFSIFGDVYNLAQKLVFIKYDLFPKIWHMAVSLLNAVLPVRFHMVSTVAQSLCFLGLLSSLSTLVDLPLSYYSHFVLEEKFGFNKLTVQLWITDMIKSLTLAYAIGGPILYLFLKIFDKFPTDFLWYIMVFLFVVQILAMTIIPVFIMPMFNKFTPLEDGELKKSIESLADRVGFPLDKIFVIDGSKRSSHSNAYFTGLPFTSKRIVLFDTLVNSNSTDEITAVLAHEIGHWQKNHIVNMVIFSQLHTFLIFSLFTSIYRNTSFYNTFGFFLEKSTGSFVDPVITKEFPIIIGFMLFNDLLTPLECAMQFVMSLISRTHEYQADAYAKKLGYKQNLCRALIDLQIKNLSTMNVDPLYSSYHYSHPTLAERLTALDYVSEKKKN

Activity change, negative = inhibition, inactive:
COc1ccc(C(CNC(=O)COc2cc(C)c(Cl)c(C)c2)N2CCCCC2)cc1 (stereo not given) 8.59%
CN1CCN(C(=S)NC(=O)c2ccccc2Cl)CC1 12.7%
Cc1ccc(S(=O)(=O)Nc2ccccc2C(=O)NCC2CCCO2)cc1 (stereo not given) 8.24%
CN1c2ccc(C=O)c3c(C=O)ccc(c23)N(C)C1(C)C 16.1%
Cc1nc(N2CCCCC2)c2c(C)c(C(=O)Nc3ccccc3C(F)(F)F)sc2n1 -7.43%
NC(=O)c1nsc(C(=O)N(c2ccccc2F)C(C(=O)NCc2ccccc2)c2ccc(O)cc2)c1N (stereo not given) -125%
Cc1cccc2sc(N(CCN(C)C)C(=O)c3ccc4ccccc4c3)nc12 2.57%
CCCCOc1ccc(Cc2c(COCC)[nH]c(=S)[nH]c2=O)cc1 40.5%
O=C(Nc1ncccn1)c1ccc([N+](=O)[O-])cc1 14.3%
Clc1cccc(CN2CCc3c([nH]c4ccccc34)C2)c1Cl 13.1%
Cc1cc(-c2ccccc2)n2nc(C)c(C#N)c2n1 -15.7%
Cc1ccc(C2(COC(=O)C(C)C)CO2)c(OC(=O)C(C)C)c1 (stereo not given) 38.2%
CC1(c2ccc(OCC#N)cc2)C=C(c2ccc(OCC#N)cc2)n2nc(C(F)(F)F)nc2N1 (stereo not given) -3.89%
Cc1ccc(C(=O)c2c3ccccc3[n+]([O-])n2CCO)cc1 0.667%
O=C1CCN(Cc2ccccc2)CCN1[C@H](CSc1ccccc1)Cc1ccccc1 24.5%
Cc1cc(C(=O)N/N=C/c2c3ccccc3cc3ccccc23)n[nH]1 0.0888%
N/C(Cc1ccc([N+](=O)[O-])cc1)=N\OC(=O)c1ccc2ccccc2c1 37.9%
O=C(Nc1ccccc1-c1nc2ccccc2[nH]1)c1ccc(N2C(=O)CCC2=O)cc1 30.1%
COc1ccc(-n2nc(C(=O)NCC(=O)N3CCC(C)CC3)c3ccccc3c2=O)cc1 23.7%
O=C1CN(S(=O)(=O)c2ccc([N+](=O)[O-])cc2)CC(=O)N1 13.3%
Cc1cccc(-c2nnc(SCc3ccc(C#N)cc3)n2Cc2ccco2)c1 11.9%
O=C(CN1CCC(NC(=O)c2ccc(Br)cc2)CC1)NCc1cccs1 13.2%
CSc1ccc(C(=O)C2CCCN(C(=O)c3cccnc3SC)C2)cc1 (stereo not given) 16.5%
CC(C)C[C@H](NC(=O)c1nc[nH]c1C(=O)N1CCNCC1)C(=O)OCc1ccccc1 22.1%
c1ccc(Nc2cccc(Nc3ccccc3)n2)cc1 67%
CCn1cc(/C=C(\NC(=O)c2ccccc2)C(=O)N2CCOCC2)c2ccccc21 -6.81%
Cc1cc(NC(=O)c2oc3ccccc3c2C)ccc1-n1cnnn1 12.4%
Cc1cccc(NC(=O)c2cc(S(=O)(=O)N3CCCCC3)c[nH]2)c1C 15.9%
COc1ccc(/C=N/NC(=O)c2ccc(Cl)cc2)cc1COC(C)=O 28.9%
COc1cc(-c2nc3ccccn3c2/N=C/c2cc(OC)c(OC)c(OC)c2)ccc1O -1.51%
Cc1cc(N)c2cc(NC(=O)/C=C/c3ccccc3Cl)ccc2n1 -21.1%
CC(C)NCC(O)COCCOc1ccc(Br)cc1 (stereo not given) 35.7%
CC(Cc1cccs1)NC(=O)Nc1ccc([N+](=O)[O-])cc1 (stereo not given) 27%
O=C1NC2(C=Cc3c(ccc4ccccc34)O2)Oc2ccccc21 (stereo not given) 2.33%
CC(C)N1CCN(S(=O)(=O)c2ccc3ccccc3c2)CC1 4.94%
CC1=NN(c2ccccc2)C(=O)/C1=C\c1ccc(Br)s1 14.5%
C/C(CC1(O)C(=O)Nc2ccccc21)=N\O (stereo not given) 50%
O=C(c1cnc2n(c1=O)CCS2)N1CCN(C(c2ccccc2)c2ccc(Cl)cc2)CC1 (stereo not given) 24%
CC(/C=N\NC(=O)CN1CCN(S(=O)(=O)c2ccc(C)cc2)CC1)=C\c1ccccc1 12.6%
O=C(O)c1ccc2cccc(Cl)c2c1O 14%
